A selection: hits, their analogues and other compounds. The true share with any hit is near 2.8%.
WRN inhibitor: WRN helicase (human) inhibition | WRN helicase unwinding, fluorescent forked duplex, kinetic | Q14191 | 0.46% of 360,000 active | Potency, µM (doses to about 114 µM), for inactives: top-dose activity change, negative = inhibition, actives largely listed as inhibitors; note: potency is the fitted concentration of half-maximal effect; % is set by controls: 0 for no effect and ±100 for the full control effect; nearly all actives have a fitted effect of over 55% in size
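Fluorescence dequenching readout, ex 525 nm/em 598 nm, kinetic mode: forked duplex DNA (100 nM final) with adjacent fluorophore and quencher unwound by WRN (20 nM final) with 2 mM ATP. Compound preincubation 15 min, room temperature.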
POLI inh: blocks human DNA polymerase iota activity. Q9UNA4. Pol iota fluorescent replication assay, 10 min. Potency, µM (doses to about 115 µM), for the others: at the highest dose activity, negative = inhibition, usual class: inhibitors. 1% of 390,000 active; note: potency is the fitted concentration of half-maximal effect
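Pol iota at 10 nM preincubated 15 min with compounds at room temperature; reaction started with fluorescent substrate, 50 nM final. Fluorescence read kinetically at 0 and 10 min; buffer-only wells as negative control.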
Pol beta inh: DNA polymerase beta (human) inhibition | P06746 | Pol beta primer extension/strand displacement, fluorescence kinetic | Potency, µM (top dose mostly 114 µM), inactives show at the highest dose activity change, negative = inhibition, actives largely listed as inhibitors | 1.3% of 340,000 active | AID 485314; note: potency is the fitted concentration of half-maximal effect; % is set by controls: 0 for no effect and ±100 for the full control effect
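Curves were derived by four-parameter Hill fits of normalized qHTS data. The kinetic fluorescent primer-extension read was taken at 0 and 10 min after 50 nM substrate, following a 15 min room-temperature preincubation of 10 nM enzyme with compounds.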
PI5P4Ka inh: blocks human PI5P4K alpha kinase activity | P48426 | max response, % | PI5P4Kalpha enzyme, ADP-Glo luminescence, 60 min; stronger effect = lower value | 1.2% of 330,000 active | AID 652105; active = max response of -50% or lower; inconclusive = between -30% and -50%; inactive = -30% or higher; note: value at the top dose of about 77 µM; % is set by controls: 0 for no effect and ±100 for the full control effect
Target sequence (P48426 whole entry, looked up): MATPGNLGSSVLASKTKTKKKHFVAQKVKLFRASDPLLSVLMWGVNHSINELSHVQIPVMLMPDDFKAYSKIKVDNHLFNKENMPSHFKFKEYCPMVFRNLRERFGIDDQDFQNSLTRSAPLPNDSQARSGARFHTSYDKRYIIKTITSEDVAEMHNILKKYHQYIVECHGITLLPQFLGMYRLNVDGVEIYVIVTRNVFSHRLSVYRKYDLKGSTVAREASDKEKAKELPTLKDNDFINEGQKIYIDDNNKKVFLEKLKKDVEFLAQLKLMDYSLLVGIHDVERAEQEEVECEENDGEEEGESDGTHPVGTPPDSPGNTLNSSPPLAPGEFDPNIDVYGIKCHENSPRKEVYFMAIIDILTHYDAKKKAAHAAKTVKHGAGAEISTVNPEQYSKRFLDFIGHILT
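qHTS, 1536-well: enzyme/substrate mix, compound by pin tool, 5 microM ATP final; RT 60 min; ADP-Glo reagents 1 (45 min) then 2 (30 min); luminescence.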
Pol eta inh-1: DNA polymerase eta (human) inhibition; recombinant Pol eta, fluorescent DNA replication assay; Potency, µM (titrated, usually from 114 µM), inactives show top-dose activity change, negative = inhibition, actives largely listed as inhibitors; 1.2% of 390,000 active; AID 588591; note: potency is the fitted concentration of half-maximal effect; % is set by controls: 0 for no effect and ±100 for the full control effect
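Pol eta (10 nM) was preincubated with compounds for 15 min at room temperature, after which fluorescent replication substrate (50 nM final) was added to start the reaction. Fluorescence was read kinetically at 0 and 10 min.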
Pol kappa inh-1: inhibitors of human DNA polymerase kappa. Q9UBT6. purified Pol kappa, fluorescent DNA synthesis assay, 10 min. Potency, µM (top dose mostly 107 µM), for the others: at the highest dose activity, negative = inhibition, hits mostly inhibitors. 0.53% of 400,000 active. AID 588579; note: potency is the fitted concentration of half-maximal effect; % is set by controls: 0 for no effect and ±100 for the full control effect
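Activity was followed as the change in fluorescence between reads at 0 and 10 min after starting the reaction with 50 nM substrate. Beforehand, 10 nM polymerase had been preincubated with compound for 15 min at room temperature.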
GALK confirm: galactokinase (human) inhibition, confirmation. Potency, µM (titrated, usually from 115 µM), for the others: at the top dose activity, negative = inhibition, most hits filed as inhibitors. shares compounds with Pol eta inh-1. 70% of 150 active. purified GALK, Kinase-Glo ATP depletion luminescence
Target sequence (P51570 whole entry, looked up): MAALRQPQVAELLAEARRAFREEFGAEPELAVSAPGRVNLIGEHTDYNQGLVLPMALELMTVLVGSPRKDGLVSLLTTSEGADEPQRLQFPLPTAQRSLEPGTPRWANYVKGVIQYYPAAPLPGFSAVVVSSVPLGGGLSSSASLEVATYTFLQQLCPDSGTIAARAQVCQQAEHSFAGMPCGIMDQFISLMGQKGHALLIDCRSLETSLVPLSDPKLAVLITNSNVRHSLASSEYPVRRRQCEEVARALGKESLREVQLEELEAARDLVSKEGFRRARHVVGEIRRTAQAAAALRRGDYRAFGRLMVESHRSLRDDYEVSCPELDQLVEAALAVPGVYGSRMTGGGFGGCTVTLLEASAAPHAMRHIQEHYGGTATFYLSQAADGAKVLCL
Redox cycling: counter-screen for GALK inhibitors: redox cycling H2O2 generation; shares compounds with Pol eta inh-1; Phenol red-HRP H2O2 redox cycling, absorbance 600 nm; Potency, µM (highest dose often 115 µM), inactives show at the top dose activity change, negative = H2O2 signal, actives largely listed as inhibitors; 40% of 150 active; AID 2035
HEK293 tox: counter-screen for GALK inhibitors: HEK293 cell cytotoxicity; shares compounds with Pol eta inh-1; HEK-293 viability, ATP luminescence (CellTiter-Glo), 24/48 h; 10% of 170 active; Potency, µM (titrated, usually from 46.1 µM), without a hit: top-dose activity change, negative = cytotoxicity, hits mostly inhibitors; AID 2547; note: potency is the fitted concentration of half-maximal effect; % is set by controls: 0 for no effect and ±100 for the full control effect
Pol kappa inh-2: confirmation of human DNA polymerase kappa inhibitors. shares compounds with Pol eta inh-1. purified Pol-kappa, fluorescent strand-displacement substrate. 76% of 920 active. Potency, µM, hits mostly inhibitors; note: potency is the fitted concentration of half-maximal effect
Pol eta inh-2: confirmation of human DNA polymerase eta inhibitors; 64% of 2,600 active; Pol eta primer extension, TAMRA/BHQ fluorescence, 10 min; shares compounds with Pol eta inh-1; Potency, µM, most hits filed as inhibitors; note: potency is the fitted concentration of half-maximal effect
Numbers without * were called inactive; ? = inconclusive; . = no result shown; [ ] = remark or other dose. Unless noted, calls come from the whole dose curve; as a rule, active = well fitted curve in the direction sought with a large enough effect; inconclusive = small, poorly fitted or top-dose-only effect, or another doubt; inactive = no such curve, though single readings can be large; an effect the other way counts as inactive or inconclusive.

SMILES	WRN inhibitor	POLI inh	Pol beta inh	PI5P4Ka inh	Pol eta inh-1	Pol kappa inh-1	Pol eta inh-2	others
CCSC1=NC2(CCN(C(=O)NC3CCCCC3)CC2)N=C1c1ccc(C)cc1	.	-2.9%	25.1%	.	3.2%	6.2%	.
Cc1cc(C)n2c(SCC(O)=C(C#N)c3nc4ccccc4[nH]3)nnc2n1	?	11.2µM*	.	-73.5*	25.1µM*	?	?
CC(/C=C/c1ccco1)=N\NC(=O)c1cc(Cl)ccc1O	?	39.8µM*	?	-80.1*	22.4µM*	79.4µM*	?
CCc1ccc(-n2nc(CO)c(C(=O)NC)n2)cc1	.	39.0%	5.7%	.	-21.1%	-3.1%	.
N#CC1=C(SCC(=O)Nc2ccc(C(=O)O)cc2)NC(=O)CC1c1ccco1 (stereo not drawn)	-6.1%[11.6 µM]	25.1µM*	?	?	20µM*	?	60.1*
NC(=O)N/N=C/c1ccc(-c2ccc(S(=O)(=O)Nc3ncccn3)cc2)o1	-7.4%[11.6 µM]	?	.	-12.1	35.5µM*	?	67.5*	Pol kappa inh-2=37.7*
COc1ccc(-c2nnc(SCC(=O)Nc3cc(C)on3)n2N)cc1OC	-5.9%	-6.6%	?	-0.3	14.1%	-8.2%	.
N#Cc1ccccc1Cn1c(=O)n(Cc2ccc(C(=O)NCc3ccco3)cc2)c(=O)c2sccc21	-11.4%	-5.7%	?	-11.2	-15.2%	-26.4%	.
O=C1NN(c2ccccc2)C(=O)/C1=C\c1ccccc1	-8.1%	?	1.3%	-0.8	-7.0%	-18.0%	.
CC1C(=O)N2CCCc3cc(NC(=O)C(=O)NCc4ccccn4)cc1c32 (stereo not drawn)	3.7%	28.7%	.	-2.9	-1.2%	-13.2%	.
Cc1ccc(CNC(=O)CSc2nnc(C)c3c(C)n(-c4ccccc4)nc23)cc1	.	-2.6%	35.3%	.	-2.9%	-4.4%	.
COc1ccc(-c2nnc(Nc3nc4c(OC)cccc4s3)o2)c(OC)c1	-28.6%	?	-21.5%	.	?	-16.3%	.
COC(=O)c1ccccc1NC1=C/C(=N\S(=O)(=O)c2ccc(C(=O)O)cc2)c2ccccc2C1=O	?	1.12µM*	31.6µM*	?	14.1µM*	?	.	GALK confirm=?;Redox cycling=11.9µM*;HEK293 tox=?
CCOC(=O)/C=C/C(=O)Nc1ccc(S(=O)(=O)Nc2nccs2)cc1	-7.6%[11.6 µM]	25.1µM*	-2.3%	-3.5	44.7µM*	-38.5%	?
S=c1[nH]nc(-c2cc(-c3ccccc3)n[nH]2)n1/N=C/c1ccc(Br)s1	-13.7%[11.6 µM]	22.4µM*	17.8µM*	-13.3	?	?	?	Pol kappa inh-2=42.3*
CC(=O)Nc1ccc(NC(=O)COC(=O)c2ccc(S(=O)(=O)NCc3ccco3)cc2)cc1	1.8%	-17.2%	.	-2.0	-6.9%	-11.9%	.
Cc1ccc(S(=O)(=O)Nc2nc(CN3CCOCC3)nc3sc(C(=O)O)c(C)c23)cc1	-4.6%[11.6 µM]	.	.	-19.9	12.6µM*	.	30.1*
O=C1NC(=O)/C(=C/c2ccco2)N1	.	50.4%	.	.	-9.4%	3.0%	.
NS(=O)(=O)c1ccc(NC(=O)COC(=O)c2ccc([N+](=O)[O-])s2)cc1	3.1%[11.6 µM]	79.4µM*	7.08µM*	0.4	?	-21.8%	.	GALK confirm=33.5µM*;Redox cycling=21.1µM*;HEK293 tox=-0.2%
CN(C)C1=NCCN1CC1CCCCC1	7.6%	?	.	5.4	-7.6%	13.0%	.
Cc1cc(=O)oc2c(N)nccc12	12.6%	.	.	-7.1	.	.	.
O=C(O)c1cc(S(=O)(=O)O)cc(Nc2c3ccccc3nc3ccccc23)c1O	-23.2%[11.6 µM]	?	-7.0%	-1.1	22.4µM*	?	30.1*	Pol kappa inh-2=16.8*
CS(=O)(=O)C1=NSC2=NC(=O)/C(=C\c3cccn3-c3ccccc3Cl)C(=N)N21	-10.4%[11.6 µM]	?	35.5µM*	-94.7*	39.8µM*	?	?
C#Cc1ccc([C@H]2C=C(C(=O)O)O[C@@H](OCCCCO)C2)cc1	-20.7%	50.1µM*	.	-17.2	20µM*	?	.	Pol kappa inh-2=?
Cc1cc(C)nc(SCC(=O)NNS(=O)(=O)c2ccc(C#N)cc2)n1	?	17.8µM*	.	?	12.6µM*	?	75.7*	Pol kappa inh-2=?
SMILES	WRN inhibitor	POLI inh	Pol beta inh	PI5P4Ka inh	Pol eta inh-1	Pol kappa inh-1	Pol eta inh-2	others
COC(=O)CC1Oc2ccccc2-n2cc(-c3ccc(Cl)cc3)nc21 (stereo not drawn)	.	26.7%	1.8%	.	-12.5%	6.5%	.
COc1cc([N+](=O)[O-])ccc1NC(=O)CSc1n[nH]c(C(C)C)n1	4.2%	75.6%	19.6%	-1.8	-22.5%	8.1%	.
COc1ccccc1CC(Cc1nc2ccccc2[nH]1)c1nc2ccccc2[nH]1 (stereo not drawn)	4.2%	23.4%	13.9%	-2.9	-18.7%	-8.9%	.
N=C1/C(=C\c2ccc(OC(=O)c3ccc(F)cc3)cc2)C(=O)N=C2SC(N3CCCC3)=NN12	-10.2%[11.6 µM]	-11.8%	-0.6%	-23.0	56.2µM*	-26.5%	.	Pol kappa inh-2=67*
Nc1ncnc2c1ncn2-c1ccccc1Cl	-9.6%	87.5%	.	-11.4	-15.5%	-12.6%	.
O=C(C[n+]1cccc(Br)c1)c1ccc(F)cc1	.	-23.7%	.	.	.	0.4%	.
CCOC(=O)c1cc(-c2ccc(/C=C3/C(=O)N(c4ccc(C(=O)O)cc4)N=C3C)o2)ccc1Cl	-22.8%[11.6 µM]	1.41µM*	-13.3%	-25.0	17.8µM*	?	.	GALK confirm=21.1µM*;Redox cycling=11.9µM*;HEK293 tox=14.4%
COc1ccc(NC(=O)N/C=C/c2ccco2)cc1	-7.0%[11.6 µM]	?	25.1µM*	-15.0	44.7µM*	?	?

From PubChem BioAssay
